Dicer inh – blocks human Dicer maturation of pre-miR-21. Q9UPY3. cat-ELCCA pre-miR-21 Dicer processing, chemiluminescence; active compounds read high. z-score at 25 µM. 6% of 47,000 active. AID 1347074; in the data active = z-score above about 3, passing the limit was not always enough;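 also: plate controls were vehicle for no effect and no enzyme for full effect; higher signal means more uncleaved substrate so more Dicer inhibition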
Target sequence (Q9UPY3 whole entry, looked up): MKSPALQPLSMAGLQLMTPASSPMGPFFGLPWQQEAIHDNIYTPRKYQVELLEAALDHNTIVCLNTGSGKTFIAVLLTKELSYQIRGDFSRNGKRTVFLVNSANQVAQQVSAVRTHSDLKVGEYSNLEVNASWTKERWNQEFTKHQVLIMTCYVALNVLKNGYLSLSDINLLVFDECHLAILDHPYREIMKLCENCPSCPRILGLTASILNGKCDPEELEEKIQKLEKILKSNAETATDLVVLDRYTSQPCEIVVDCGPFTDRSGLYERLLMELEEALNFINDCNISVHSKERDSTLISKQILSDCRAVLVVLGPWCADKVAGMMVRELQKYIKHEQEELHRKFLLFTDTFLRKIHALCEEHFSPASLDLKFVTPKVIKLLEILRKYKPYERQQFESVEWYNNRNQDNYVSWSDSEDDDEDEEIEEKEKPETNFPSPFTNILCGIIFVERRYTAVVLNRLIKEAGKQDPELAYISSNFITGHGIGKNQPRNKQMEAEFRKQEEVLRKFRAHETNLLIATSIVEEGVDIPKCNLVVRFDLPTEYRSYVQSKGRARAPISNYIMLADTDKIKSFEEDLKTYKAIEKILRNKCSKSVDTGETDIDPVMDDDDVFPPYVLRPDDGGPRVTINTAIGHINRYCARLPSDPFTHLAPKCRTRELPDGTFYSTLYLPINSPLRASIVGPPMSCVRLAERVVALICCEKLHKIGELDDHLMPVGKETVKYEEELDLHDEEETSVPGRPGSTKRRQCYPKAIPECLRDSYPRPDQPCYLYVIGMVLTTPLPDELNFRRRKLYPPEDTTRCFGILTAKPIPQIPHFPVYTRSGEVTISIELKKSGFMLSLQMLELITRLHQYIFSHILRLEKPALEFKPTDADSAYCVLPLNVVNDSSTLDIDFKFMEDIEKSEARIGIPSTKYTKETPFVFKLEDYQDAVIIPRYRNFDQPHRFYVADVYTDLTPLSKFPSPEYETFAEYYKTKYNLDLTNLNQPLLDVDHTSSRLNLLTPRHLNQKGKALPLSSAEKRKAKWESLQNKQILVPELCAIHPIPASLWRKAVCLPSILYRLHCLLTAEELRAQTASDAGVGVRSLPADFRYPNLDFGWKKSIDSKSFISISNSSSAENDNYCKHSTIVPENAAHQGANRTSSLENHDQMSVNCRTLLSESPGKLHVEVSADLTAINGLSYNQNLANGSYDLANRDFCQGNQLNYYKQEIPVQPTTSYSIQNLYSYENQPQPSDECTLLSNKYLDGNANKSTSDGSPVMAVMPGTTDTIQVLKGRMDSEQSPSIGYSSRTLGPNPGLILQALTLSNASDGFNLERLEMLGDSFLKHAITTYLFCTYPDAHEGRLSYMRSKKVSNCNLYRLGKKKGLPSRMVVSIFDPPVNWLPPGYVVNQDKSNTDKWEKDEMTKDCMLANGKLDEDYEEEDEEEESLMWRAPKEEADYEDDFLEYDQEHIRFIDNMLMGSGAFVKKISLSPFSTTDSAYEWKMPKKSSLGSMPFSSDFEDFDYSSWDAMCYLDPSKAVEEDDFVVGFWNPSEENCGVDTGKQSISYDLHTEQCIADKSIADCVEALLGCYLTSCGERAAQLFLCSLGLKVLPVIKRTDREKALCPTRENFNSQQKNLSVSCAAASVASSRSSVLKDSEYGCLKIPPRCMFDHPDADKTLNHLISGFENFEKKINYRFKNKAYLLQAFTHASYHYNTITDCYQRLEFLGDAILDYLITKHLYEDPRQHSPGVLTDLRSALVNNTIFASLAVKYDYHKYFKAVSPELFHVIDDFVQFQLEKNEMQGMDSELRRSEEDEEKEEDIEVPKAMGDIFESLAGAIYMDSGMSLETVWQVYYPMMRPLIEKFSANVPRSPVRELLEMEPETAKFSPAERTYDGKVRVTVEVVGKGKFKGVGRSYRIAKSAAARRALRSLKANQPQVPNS
* hit, by the source's call. Shown is part of a subset that was picked to be rich in hits.

SMILES | Dicer inh
COc1ccc(C(OC[C@H]2O[C@@H](n3cnc4c(=O)[nH]c(N)nc43)CC2O)(c2ccccc2)c2ccc(OC)cc2)cc1 (some centres undefined) | -0.72
COc1cccc(C2Nc3cccc4cccc(c34)N2)c1O | 0.69
Cc1cc(N2C(=O)C3C4C=CC(C4)C3C2=O)no1 (centres undefined) | 3.66*
O=C(Cn1nc2sc3ccccc3n2c(=O)c1=O)NC(=O)Nc1ccccc1 | -0.18
O=C(OCCN=C1NS(=O)(=O)c2ccccc21)c1ccc(F)cc1 | 0.1
O=C1CC(NCCc2c[nH]c3ccccc23)C(=O)N1c1ccccc1 (centres undefined) | 0.28
O=C1CC(c2cn(Cc3ccccc3)c3ccccc23)C(=O)N1c1ccc(O)cc1 (centres undefined) | 5.56*
Cc1nnc(NC(=O)CSc2ccccn2)s1 | 0.78
CCn1c(SCC(=O)c2ccccc2)nnc1-c1oc2nc(-c3ccccc3)cc(-c3ccco3)c2c1N | -1.62
COC(=O)c1ccc(C2Sc3ccccc3NC3=C2C(=O)c2ccccc23)cc1 (centres undefined) | -0.06
CSc1scc(-c2cc(Cl)cc(Cl)c2)c1C#N | -0.74
O=C1CCCC2=C1C(c1ccncc1)n1nc(-c3cccc(Cl)c3)nc1N2 (centres undefined) | -0.3
Cc1ccc(-c2n[nH]c(=O)c3ccccc23)cc1S(=O)(=O)NC(C)(C)C | 0.82
CC(C)c1ccc(NC2(C#N)CCCCC2)cc1 | 1.36
Cn1nnnc1SCC(=O)N1CCN(S(=O)(=O)c2ccccc2)C1 | 0.44
CC(C)CSc1nnc2sc3ccccc3n12 | -1.11
Nc1nc2c(C(=O)N3CCOCC3)nnn2c2ccccc12 | 0.86
O=C(CN1C(=O)CCC1=O)c1ccc(F)cc1 | 0.47
O=c1c2cnn(-c3ccccc3)c2nnn1/N=C/c1ccc(OCc2ccccc2)cc1 | -1.07
CCOc1ccc(Nc2nc3ccccc3c(=O)s2)cc1 | 0.49
COc1ccc(OCCC(=O)NN)cc1 | 3.33*
CCCc1cc(=O)n2c(-c3ccc(Cl)cc3)csc2n1 | -0.19
COc1ccc2nc(NC(=O)Nc3ccc(Cl)cc3)sc2c1 | 2.7
O=C1SC(Nc2cccc(Cl)c2)C(=O)N1c1ccccc1 (centres undefined) | 0.86
O=[N+]([O-])C1=Cc2cc(Cl)ccc2OC1c1ccccc1Cl (centres undefined) | 3.97*
SMILES | Dicer inh
Nc1nc2c(-c3ccc([N+](=O)[O-])cc3)nnn2c2ccccc12 | 3.88*
C=CCNc1nc(-c2ccccc2)cs1 | -0.23
C/C(=N\NC1=NCCN1)c1ccc(Br)cc1 | -0.75
Cc1nn(-c2ccccc2)cc1/C=N/NC(=O)Cn1nc2n(c1=O)-c1ccccc1SC2 | 1.38
COC(=O)C1=C(C)Nc2nc3ccccc3n2C1c1sccc1C (centres undefined) | -0.1
Cc1noc(-c2ccc(Cl)cc2)c1C(=O)NNC(=O)c1ccc(C(F)(F)F)cc1 | 3.81
CCOC(=O)COc1nc(C)cc(C)c1C#N | -1.6
CC(C)CNC(=O)N1c2ccccc2Sc2ccccc21 | 0.58
CCCc1cnc(N2CCN(S(C)(=O)=O)CC2)nc1 | 3.49*
O=C(Nc1ccc(Br)cc1)N1CCN(c2ncc(Br)cn2)CC1 | 0.31
COc1ccc(-c2csc(Nc3ccc(C)cn3)n2)cc1OC | 1.1
Nc1cccc(-c2nc3cc4sc(-c5cccc(N)c5)nc4cc3s2)c1 | 0.71
Cc1cc(N(CCO)CCO)n2ncnc2n1 | -0.5
Cc1oc(S(=O)(=O)N2CCOCC2)cc1-c1nc(-c2ccc(C(C)(C)C)cc2)no1 | 0.66
COc1nc2c(c(-c3ccc4ccccc4c3)c1C#N)CCc1ccccc1-2 | -1.35
CCCCc1ccc(C2C(C(=O)OCC)=C(C)NC3=C2C(=O)CC(C)(C)C3)s1 (centres undefined) | -1.91
CC1CCC2C(=O)N(c3ccc(Br)cc3)C(=O)C2C1 (centres undefined) | -0.28
COc1ccccc1N1CCN(S(=O)(=O)c2ccccc2)CC1 | 0.58
O=C(N/N=C/c1ccccn1)c1nc2ccccc2nc1C(F)(F)F | 2.19
COCCCN=C1NC(=O)C(CC(=O)Nc2ccccc2Cl)S1 (centres undefined) | 3.12*
COCCCn1c2c(c(=O)[nH]c1=O)C(c1cccc3ccccc13)C1=C(N2)c2ccccc2C1=O (centres undefined) | -0.72
CSc1nnc(-c2ccc(Br)cc2)o1 | 1.54
O=C(Oc1ccc2ccccc2c1C1SCCS1)c1ccc(Cl)cc1Cl | 0.44
CCCCCNC(=O)Cn1cnc2c1c(=O)n(C)c(=O)n2C | -0.48
Cc1[nH]nc(-c2cccs2)c1C(=O)NN | 5
SMILES | Dicer inh
Cc1ccsc1CNCCSc1nnnn1C | 0.36
COc1cc(/C=N/N)cc(OC)c1OC | -0.83
O=C1c2ccccc2O[C@@H](c2ccccc2)[C@@H]1O | -0.24
CCOc1ccc(-c2nc(-c3ccc(Cl)cc3)no2)cc1OCC | 3.65*
O=C(CSC(=S)NNc1ccccc1)c1ccc(Cl)cc1 | 3.1*
CC(C)N1C(=O)C(O)(CC(=O)c2ccco2)c2ccccc21 (centres undefined) | 6.92*
Cc1c(C(=O)O)ccc2c1NC(c1ccc(C(C)C)cc1)C1CC=CC21 (centres undefined) | 3.36*
O=C(c1nn2c(c1Cl)NC(c1ccc(Cl)cc1)CC2C(F)(F)F)N1CCSCC1 (centres undefined) | 0.58
Cc1cc(OC(=O)c2sc3ccccc3c2Cl)c2cc(F)ccc2n1 | -0.48
O=C(Nc1nc2c(-c3ccccc3)c(C(F)(F)F)sc2s1)c1ccc(Cl)cc1 | 0.43
O=C1CC(c2ccccc2)CC2=C1C(c1ccsc1)Nc1ccccc1N2 (centres undefined) | 2.39
Fc1ccc(-c2cn3cc(Cc4ccc(Br)cc4)sc3n2)cc1 | 3.42*
Cc1c(C#N)c(-n2cccc2)n(Cc2cccs2)c1C | 0.88
CCN1C(=O)C(O)(CC(=O)c2cccs2)c2ccccc21 (centres undefined) | 0.2
CC1=C(C(=O)OCC2CCCO2)C(c2ccc(OCc3ccccc3)cc2)C2=C(CCCC2=O)N1 (centres undefined) | 0.06
O=C(Oc1ccc2c(c1)oc(=O)c1ccccc12)c1ccccc1 | 2.26
O=C(O)c1cccc(Cn2cnc([N+](=O)[O-])n2)c1 | -0.2
CCOc1ccc(C2C3=C(CC(C)(C)CC3=O)OC3=C2C(=O)CC(C)(C)C3)cc1 | 0.37
COc1ccc(-c2nc(NCCc3c[nH]c4ccc(OC)cc34)sc2C)cc1 | 0.02
O=c1[nH]c2cc(Cl)ccc2c(-c2ccccc2)c1Sc1ccccn1 | -0.62
COc1cc(/C=C/c2cc(C(F)(F)F)[nH]c(=O)n2)ccc1O | -0.13
FC(F)(F)c1cc(-c2ccc(Br)cc2)nc2ncnn12 | -0.18
CCOC(=O)c1c(NC(C)=O)sc(C(=O)CC)c1C | 6.11*
NC(=O)COc1ccc(-c2noc(COc3ccc(Br)cc3)n2)cc1 | -1.26
Cc1c(C)n(C(=O)CSc2ncccn2)c2ccccc12 | 1.8
SMILES | Dicer inh
Cc1nc(C(F)(F)F)nc(Sc2n[nH]c(-c3cccs3)n2)c1C | 1.76
CCOC(=O)N1CCN(c2ncc3c(n2)CC(c2ccc(OC)c(OC)c2)CC3=O)CC1 (centres undefined) | 3.47*
CCCCCOC(=O)C1=C(C)NC2=C(C(=O)CCC2)C1c1ccccc1OCCC (centres undefined) | 0.33
N#Cc1c(Cl)cccc1Oc1ccc(S(=O)(=O)Nc2ccccc2C(=O)NCC2CC2)cc1 | 0.88
Cc1nc2cc(Cl)ccc2c(=O)n1CC1CCCO1 (centres undefined) | -1
Nc1ccc(-c2nc3ccc(N)cc3s2)cc1 | 2.29
